Source: PubChem (National Center for Advancing Translational Sciences (NCATS))
A selection: hits, their analogues and other compounds. The true share with any hit is near 2.8%.
ATXN viability = Viability Counterscreen for Primary qHTS for Inhibitors of ATXN expression; S2 cells (HEK-293 line with an ATXN2-luciferase reporter) viability, CellTiter-Fluor protease fluorescence, 24 h; Potency, µM (series often up to 56.7 µM), hits mostly cytotoxic; hit rate 0.49% among 400,000; further: nearly all actives have a fitted effect of over 40% in size
HepG2 tox-1 = qHTS for Inhibitors of TGF-b: Cytotox Counterscreen; HepG2 CAGA-GFP viability, ATP luminescence, 18 h; Potency, µM (highest dose often 46.1 µM), hits mostly cytotoxic; hit rate 0.76% among 410,000; AID 588856, 2011
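CellTiter-Glo luminescence gave cytotoxicity after 18 hours at 37 degrees C. The cells were HepG2 CAGA-GFP in 1% FBS DMEM, stimulated with 500 pg/mL TGF-beta after compound addition. %Activity was normalised to no-cell wells (complete cell-killing) and DMSO (no toxicity), and curves were fitted and classified.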
TGFb inhibitor = qHTS for Inhibitors of TGF-b. HepG2 CAGA-GFP TGF-b/SMAD3 reporter, GFP fluorescence, 18 h; TGF-beta stimulated, 500 pg/mL final. Potency, µM (top dose mostly 46.1 µM), hits mostly inhibitors. hit rate 1.2% among 410,000. AID 588855, 2011; further: nearly all actives have a fitted effect of over 65% in size
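HEPG2 CAGA-GFP reporter cells (1000/well, DMEM with 1% FBS) received compounds, then recombinant TGF-beta at 500 pg/mL final for 18 hours at 37 degrees C. Per-cell GFP summed per well was normalised to unstimulated and stimulated DMSO controls before curve fitting.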
ATXN2 expr inh = Primary qHTS for Inhibitors of ATXN expression; HEK-293 ATXN2-luciferase reporter, luminescence, 24 h; Potency, µM (top dose mostly 57 µM), most hits filed as inhibitors; hit rate 0.72% among 360,000; AID 1745845, 2022; further: nearly all actives have a fitted effect of over 55% in size
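qHTS (up to 57 uM final) was run with 24 h compound exposure of reporter cells at 37 °C. Each well was multiplexed: SteadyGlo luminescence measured ATXN2-luciferase expression after a fluorogenic Gly-Phe-AFC viability readout (25 uM final).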
CtBP-E1A blk = qHTS Assay for Inhibitors of the CtBP/E1A Interaction | CtBP / adenovirus E1A interaction (AlphaScreen) | AlphaScreen GST-E1A/His-CtBP binding, 1536-well; active compounds read low | activity change, % (no concentration beside the values) | hit rate 0.49% among 340,000 | AID 651724, 2012; in the data active means activity change below about -65%; inconclusive means mostly about -30% to -63%
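In 5 uL wells, 23 nL compound meets equimolar GST-E1A and His-CtBP (5X stock 125 nM each) for 2 h, 37 °C. Beads (5X, 50 ug/mL) then 1 h, 37 °C, dark.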
Six1-Eya2 inh = qHTS Assay for Inhibitors of the Six1/Eya2 Interaction; AlphaScreen GST-Six1/His-Eya2 binding, biochemical; active compounds read low; hit rate 0.56% among 360,000; Homeobox protein SIX1 (Homo sapiens) + Protein phosphatase EYA2 (Homo sapiens), …; AID 651725, 2012; activity change, % (concentration not given with the values); in the data active means activity change below about -65%; inconclusive means mostly about -30% to -63%
Target sequence (O00167 whole entry, looked up): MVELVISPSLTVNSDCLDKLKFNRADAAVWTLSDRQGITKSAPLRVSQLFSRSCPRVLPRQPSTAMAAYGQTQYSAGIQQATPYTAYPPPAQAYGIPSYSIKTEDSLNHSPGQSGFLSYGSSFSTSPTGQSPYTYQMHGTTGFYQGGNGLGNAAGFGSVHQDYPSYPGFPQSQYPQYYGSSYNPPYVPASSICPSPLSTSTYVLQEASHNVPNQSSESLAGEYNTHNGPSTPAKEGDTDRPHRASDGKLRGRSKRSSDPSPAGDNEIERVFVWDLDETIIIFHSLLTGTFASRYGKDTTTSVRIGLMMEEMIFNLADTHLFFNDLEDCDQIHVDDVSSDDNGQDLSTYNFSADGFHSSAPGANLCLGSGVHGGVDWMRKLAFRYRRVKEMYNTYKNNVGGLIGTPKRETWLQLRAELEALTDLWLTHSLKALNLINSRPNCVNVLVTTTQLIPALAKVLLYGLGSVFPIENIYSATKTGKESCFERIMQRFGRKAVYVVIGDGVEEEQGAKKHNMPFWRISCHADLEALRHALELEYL
Target sequence (Q15475 whole entry, looked up): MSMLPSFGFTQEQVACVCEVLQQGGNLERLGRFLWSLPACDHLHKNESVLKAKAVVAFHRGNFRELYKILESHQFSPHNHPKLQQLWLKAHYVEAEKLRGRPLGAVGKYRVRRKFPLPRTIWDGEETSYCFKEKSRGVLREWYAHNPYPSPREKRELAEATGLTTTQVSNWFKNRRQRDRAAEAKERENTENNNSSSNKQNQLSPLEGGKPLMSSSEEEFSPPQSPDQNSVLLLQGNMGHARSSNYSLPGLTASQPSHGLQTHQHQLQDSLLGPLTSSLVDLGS
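AlphaScreen luminescence read after one hour at 37 °C in darkness. Pin-transferred compounds met GST-Six1 and His-Eya2 protein (5X stock 250 nM/500 nM) plus glutathione donor and Ni-chelate acceptor beads (5X, 50 ug/mL).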
TGFb confirm = qHTS for Inhibitors of TGF-b: Confirmation of Cherry Picks. shares compounds with TGFb inhibitor. HepG2 CAGA-GFP TGF-b reporter, GFP fluorescence, 18 h; cells stimulated with TGF-beta, 500 pg/mL. Potency, µM (series often up to 46.1 µM), most hits filed as inhibitors. hit rate 63% among 1,600. AID 720534, 2013; further: nearly all actives have a fitted effect of over 65% in size
HepG2 tox-2 = qHTS for Inhibitors of TGF-b: Cytotox Counterscreen for Cherry Picks | HepG2 CAGA-GFP viability, ATP luminescence, 18 h; cells stimulated with TGF-beta, 500 pg/mL | hit rate 27% among 1,600 | shares compounds with TGFb inhibitor | Potency, µM (top dose mostly 46.1 µM), hits mostly inhibitors; further: nearly all actives have a fitted effect of over 70% in size
CCL64 TGFb inh = qHTS for Inhibitors of TGF-b: CCL64 Cells Orthogonal Assay for Cherry Picks; shares compounds with TGFb inhibitor; CCL64 CAGA-GFP reporter, TGF-b stimulated, GFP fluorescence, 18 h; Potency, µM (doses to about 46.1 µM), hits mostly inhibitors; hit rate 41% among 1,600; further: nearly all actives have a fitted effect of over 65% in size
TGFb COP inh = qHTS for Inhibitors of TGF-b: Hit Validation in HepG2 Cells using COP promoter; shares compounds with TGFb inhibitor; HepG2 COP-GFP TGF-b reporter, GFP fluorescence, 18 h; cells stimulated by added recombinant TGF-beta; Potency, µM (series often up to 46.1 µM), usual class: inhibitors; hit rate 3% among 1,600; further: nearly all actives have a fitted effect of over 70% in size
Each line names hits and unclear results; the compound was inactive in the other large screens (follow-up assays come after a bar, where shown). Unless noted, the call rests on the fitted dose curve; in most records, active means well fitted curve in the direction sought with a large enough effect; inconclusive means small, poorly fitted or top-dose-only effect, or another doubt; inactive means no such curve, though single readings can be large; an effect the other way counts as inactive or inconclusive.

CC(C)=CCC/C(C)=C/CC/C(C)=C/CCC(=O)OC/C=C(\C)CCC=C(C)C	none (no result: HepG2 tox-1, TGFb inhibitor, CtBP-E1A blk, Six1-Eya2 inh)
CN(C)CCCN(C(=O)c1ccc(Br)s1)c1nc2ccc(F)cc2s1	none (no result: CtBP-E1A blk, Six1-Eya2 inh)
COc1ccccc1/C=N/NC(=O)CNC(=O)c1ccccc1	none
Oc1ccc(C[C@H]2CNC(=S)N2C[C@H]2CCCN2C[C@H](Cc2ccccc2)N2C[C@H](Cc3ccc(O)cc3)N(CC3CCCCCC3)C2=S)cc1	ATXN viability 20µM, TGFb inhibitor 7.08µM | TGFb confirm 23.1µM | HepG2 tox-2 inconclusive | CCL64 TGFb inh 13µM | TGFb COP inh inactive
Cc1ccc(S(=O)(=O)Nc2ccccc2C(=O)Nc2nc(-c3ccc(F)cc3)cs2)cc1	ATXN viability inconclusive, TGFb inhibitor 5.6µM, ATXN2 expr inh inconclusive | TGFb confirm 5.2µM | HepG2 tox-2 5.8µM | CCL64 TGFb inh 5.2µM | TGFb COP inh inactive
CN(C)c1ccc(NC2=C(Cl)C(=O)c3ccccc3C2=O)cc1	HepG2 tox-1 5.6µM, TGFb inhibitor 5.6µM, ATXN2 expr inh inconclusive, Six1-Eya2 inh inconclusive (no result: ATXN viability) | TGFb confirm 5.2µM | HepG2 tox-2 12µM | CCL64 TGFb inh 13µM | TGFb COP inh inconclusive
CC(C)(C)NS(=O)(=O)c1cccc(S(=O)(=O)c2cccc(S(=O)(=O)NC(C)(C)C)c2)c1	TGFb inhibitor 13µM | TGFb confirm 15µM | HepG2 tox-2 inconclusive | CCL64 TGFb inh inactive | TGFb COP inh inactive
Cc1ccc(S[C@@H](CCN2CC[C@H](C)CCC2=O)c2ccccc2)cc1	ATXN viability inconclusive, TGFb inhibitor inconclusive (no result: CtBP-E1A blk)
O=C(Nc1ccc(S(=O)(=O)N2CCOCC2)cc1)c1ccc([N+](=O)[O-])s1	TGFb inhibitor 4.5µM | TGFb confirm 1.6µM | HepG2 tox-2 5.2µM | CCL64 TGFb inh inactive | TGFb COP inh inactive
CC(=O)O[C@@H](C[C@@H](C)C1=C2C[C@H](O)C3[C@@]4(C)CCC(=O)C(C)(C)C4CC[C@]3(C)[C@@]2(C)CC1)[C@H]1OC1(C)C (stereo partly drawn)	ATXN viability 35µM, TGFb inhibitor 11µM, ATXN2 expr inh inconclusive | TGFb confirm 13µM | HepG2 tox-2 inconclusive | CCL64 TGFb inh inconclusive | TGFb COP inh inactive
O=C(CCCn1cnc([N+](=O)[O-])n1)Nc1cc(Cl)ccc1O	none
Cc1ccc(-c2c3c(nc4sc(C(N)=O)c(N)c24)CCCC3)o1	TGFb inhibitor inconclusive, CtBP-E1A blk inconclusive
CCCCCC(=O)Nc1cccc(C2=NOC3(C2)C[C@H](C(N)=O)N(C(=O)c2ccccc2C(=O)c2ccccc2)C3)c1 (stereo partly drawn)	TGFb inhibitor 11µM | TGFb confirm inconclusive | HepG2 tox-2 inactive | CCL64 TGFb inh inconclusive | TGFb COP inh inactive
O=C(COc1ccccc1Cl)Nc1ccc(N2CCCC2)cc1	none
COc1cc2c(cc1OC)C(C)N(C(=O)c1cc(C)on1)CC2 (stereo not drawn)	ATXN viability inconclusive, TGFb inhibitor 11µM | TGFb confirm 7.3µM | HepG2 tox-2 inactive | CCL64 TGFb inh inconclusive | TGFb COP inh inconclusive
Cc1cc(N(C)C)c(C)cc1/C=C/c1ccnc2ccccc12	none (no result: ATXN viability, ATXN2 expr inh, CtBP-E1A blk, Six1-Eya2 inh)
Cc1ccc(S(=O)(=O)Nc2nc(-c3ccccc3)cs2)cc1	none
O=C(Nc1ccc(N2CCOCC2)cc1)c1ccc([N+](=O)[O-])o1	ATXN viability inconclusive, TGFb inhibitor 5.6µM | TGFb confirm 12µM | HepG2 tox-2 23µM | CCL64 TGFb inh inconclusive | TGFb COP inh inactive
Cc1c(C)c2cc3c(c(C)c2oc1=O)OCN(CCc1ccccc1)C3	none (no result: ATXN viability, CtBP-E1A blk, Six1-Eya2 inh)
COC(=O)C1CCN(Cc2ccc3c(c2)CN(C(=O)c2ncc(C)[nH]2)CCO3)CC1	none (no result: HepG2 tox-1, TGFb inhibitor, ATXN2 expr inh, CtBP-E1A blk, Six1-Eya2 inh)
O=S(=O)(Cc1cc(Cl)nc(-c2ccncc2)n1)c1ccccc1	none
